PubChem BioAssay AID1159580 (chemical genetic matrix, 2015)
Where “and” joins values, the source holds several entries; their conditions need not be identical. Identical values can stand only once. Hit rate of the full screen: of about 5,500 compounds, about 2,000 (36%) were called active. Another 18% or so got no clear call; they are omitted. Rule as the data show it: active = normalized growth mostly below about 0.91 (no sharp cut-off); inconclusive = no clear call, values can overlap the other calls; inactive = mostly above about 0.92. This is one part of the list.

Assay: chemical genetic growth profiling, strain panel (AID 1159580);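 also: tested at 20 µM; growth read once vehicle control cultures reached saturation at 30 °C; 1 = growth at the plate median or of vehicle wells; lower values mean less growth of the strain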
Conditions: S. cerevisiae deletion strains, growth OD

Measured: normalized growth

NC12CC3CC(CC(C3)C1)C2
inactive: locus YAL021C, strain ccr4, active compounds read low 0.977 | locus YAL026C, strain drs2, active compounds read low 0.996 | locus YAL030W, strain snc1, active compounds read low 1.01 | locus YAL040C, strain CLN3, active compounds read low 0.968 | locus YBL061C, strain skt5, active compounds read low 1.01 | locus YBR009C, strain hhf1, active compounds read low 0.99 | locus YBR021W, strain FUR4, active compounds read low 0.992 | locus YBR023C, strain chs3, active compounds read low 1.01 | locus YBR171W, strain sec66, active compounds read low 1.01 | locus YBR229C, strain ROT2, active compounds read low 1 | locus YBR231C, strain swc5, active compounds read low 1.03 | locus YBR279W, strain paf1, active compounds read low 0.994 | locus YCL011C, strain gbp2, active compounds read low 0.985 | locus YCL016C, strain dcc1, active compounds read low 0.977 | locus YCL029C, strain bik1, active compounds read low 1.02 | locus YCL061C, strain MRC1 (second series), active compounds read low 0.991 | locus YCL061C, strain MRC1, active compounds read low 1.04 | locus YCL069W, strain vba3, active compounds read low 1.01 | locus YCR088W, strain abp1, active compounds read low 1.01 | locus YDL005C, strain med2, active compounds read low 0.987 | locus YDL035C, strain GPR1, active compounds read low 1.01 | locus YDL040C, strain nat1, active compounds read low 1 | locus YDL074C, strain BRE1, active compounds read low 1.02 | locus YDL101C, strain DUN1, active compounds read low 1.02 | locus YDL134C, strain PPH21, active compounds read low 1 | locus YDL185W, strain tfp1, active compounds read low 1.02 | locus YDL192W, strain arf1, active compounds read low 1.03 | locus YDR001C, strain nth1, active compounds read low 0.995 | locus YDR069C, strain doa4, active compounds read low 1.01 | locus YDR101C, strain arx1, active compounds read low 1.03 | locus YDR137W, strain rgp1, active compounds read low 1.03 | locus YDR150W, strain NUM1, active compounds read low 0.992 | locus YDR159W, strain sac3, active compounds read low 0.989 | locus YDR162C, strain NBP2, active compounds read low 1.02 | locus YDR195W, strain ref2 1 | locus YDR297W, strain sur2, active compounds read low 1.01 | locus YDR318W, strain mcm21, active compounds read low 1.02 | locus YDR334W, strain swr1, active compounds read low 0.994 | locus YDR335W, strain msn5, active compounds read low 1.01 | locus YDR363W, strain ESC2, active compounds read low 1.04 | locus YDR388W, active compounds read low 1.02 | locus YDR392W, strain spt3, active compounds read low 0.96 | locus YDR502C, strain sam2, active compounds read low 1.01 | locus YEL003W, strain gim4, active compounds read low 1.03 | locus YEL037C, strain rad23, active compounds read low 0.995 | locus YEL061C, strain CIN8 (second series), active compounds read low 0.998 | locus YEL061C, strain CIN8, active compounds read low 1.01 | locus YER002W, strain NOP16, active compounds read low 0.993 | locus YER015W, strain faa2, active compounds read low 1.01 | locus YER016W, strain bim1, active compounds read low 0.996 | locus YER110C, active compounds read low 1.03 | locus YER111C, strain swi4, active compounds read low 0.998 | locus YER155C, strain BEM2 (second series), active compounds read low 1.05 | locus YER155C, strain BEM2, active compounds read low 0.998 | locus YER167W, strain BCK2, active compounds read low 1 | locus YFR010W, strain ubp6, active compounds read low 1.01 | locus YGL078C, strain dbp3, active compounds read low 1.02 | locus YGL086W, strain mad1, active compounds read low 1.01 | locus YGL167C, strain pmr1, active compounds read low 1 | locus YGL173C, strain kem1, active compounds read low 1.03 | locus YGL227W, strain vid30, active compounds read low 1 | locus YGL240W, strain doc1, active compounds read low 1.04 | locus YGL248W, strain PDE1, active compounds read low 1.03 | locus YGL253W, strain hxk2, active compounds read low 0.98 | locus YGR078C, strain PAC10, active compounds read low 0.999 | locus YGR135W, strain pre9, active compounds read low 1.01 | locus YGR229C, strain SMI1, active compounds read low 1.01 | locus YGR252W, strain gcn5, active compounds read low 1.03 | locus YHR013C, strain ard1, active compounds read low 1 | locus YHR027C, strain rpn1, active compounds read low 0.996 | locus YHR030C, strain SLT2, active compounds read low 1 | locus YHR079C, strain IRE1 (second series), active compounds read low 1.03 | locus YHR079C, strain IRE1, active compounds read low 1.02 | locus YHR094C, strain hxt1, active compounds read low 1.01 | locus YHR129C, strain ARP1, active compounds read low 1.01 | locus YHR142W, strain chs7, active compounds read low 0.995 | locus YHR200W, strain rpn10, active compounds read low 1.02 | locus YIL066C, strain RNR3, active compounds read low 1.02 | locus YIL073C, strain SPO22, active compounds read low 1.11 | locus YIL125W, strain kgd1, active compounds read low 1.02 | locus YIR030C, strain dcg1, active compounds read low 1.02 | locus YJL092W, strain hpr5, active compounds read low 1.01 | locus YJL095W, strain BCK1 (second series), active compounds read low 1.01 | locus YJL095W, strain BCK1, active compounds read low 1.02 and 1.03 | locus YJL115W, strain asf1, active compounds read low 0.999 | locus YJL129C, strain trk1, active compounds read low 1.01 | locus YJL134W, strain LCB3, active compounds read low 1.01 | locus YJL154C, strain vps35, active compounds read low 0.998 | locus YJL164C, strain tpk1, active compounds read low 0.98 | locus YJL166W, strain qcr8, active compounds read low 1.04 | locus YJL168C, strain set2, active compounds read low 1.02 | locus YJL187C, strain SWE1 (second series), active compounds read low 1.03 | locus YJL187C, strain SWE1, active compounds read low 1.01 | locus YJR043C, strain POL32, active compounds read low 0.986 | locus YJR066W, strain TOR1, active compounds read low 0.988 | locus YJR075W, strain HOC1, active compounds read low 1.02 | locus YKL009W, strain mrt4, active compounds read low 1.02 | locus YKL068W, active compounds read low 1.01 | locus YKL085W, strain MDH1 (second series), active compounds read low 1.01 | locus YKL085W, strain MDH1, active compounds read low 1.01 | locus YKL160W, strain elf1, active compounds read low 1.02 | locus YKR001C, strain vps1, active compounds read low 1.01 | locus YKR026C, strain gcn3, active compounds read low 1 | locus YKR091W, strain srl3, active compounds read low 1 | locus YLL001W, strain dnm1, active compounds read low 1.02 | locus YLL026W, active compounds read low 1.01 | locus YLL041C, strain sdh2, active compounds read low 0.993 | locus YLR027C, strain aat2, active compounds read low 1.01 | locus YLR039C, strain RIC1, active compounds read low 1.04 | locus YLR058C, strain SHM2, active compounds read low 1.02 | locus YLR102C, strain apc9, active compounds read low 1.02 | locus YLR113W, strain HOG1, active compounds read low 1.04 | locus YLR221C, strain rsa3, active compounds read low 0.986 | locus YLR258W, strain gsy2, active compounds read low 0.993 | locus YLR262C, strain YPT6 (second series), active compounds read low 1.03 | locus YLR262C, strain YPT6, active compounds read low 1.07 | locus YLR268W, strain sec22, active compounds read low 1.02 | locus YLR320W, strain mms22, active compounds read low 0.977 | locus YLR330W, strain CHS5, active compounds read low 1.01 | locus YLR342W, strain FKS1 (second series), active compounds read low 0.997 | locus YLR342W, strain FKS1, active compounds read low 1.03 | locus YLR357W, strain rsc2, active compounds read low 0.993 | locus YLR370C, strain arc18, active compounds read low 1 | locus YLR371W, strain rom2, active compounds read low 1.02 | locus YLR384C, strain iki3, active compounds read low 0.998 | locus YLR418C, strain cdc73, active compounds read low 1.04 | locus YML016C, strain PPZ1, active compounds read low 1.01 | locus YML032C, strain rad52, active compounds read low 1.01 | locus YML120C, strain ndi1, active compounds read low 1.03 | locus YML124C, strain tub3, active compounds read low 1.02 | locus YMR058W, strain fet3, active compounds read low 1.01 | locus YMR078C, strain ctf18, active compounds read low 1.04 | locus YMR125W, strain sto1, active compounds read low 0.999 | locus YMR129W, active compounds read low 1 | locus YMR205C, strain PFK2, active compounds read low 1.01 | locus YMR223W, strain ubp8, active compounds read low 1.02 | locus YMR231W, strain pep5, active compounds read low 0.999 | locus YMR307W, strain GAS1, active compounds read low 0.933 | locus YNL067W, strain RPL9B, active compounds read low 1.03 | locus YNL071W, strain lat1, active compounds read low 0.989 | locus YNL128W, strain TEP1, active compounds read low 0.983 | locus YNL153C, strain GIM3, active compounds read low 1 | locus YNL175C, strain NOP13, active compounds read low 0.996 | locus YNL183C, strain NPR1, active compounds read low 0.972 | locus YNL197C, strain WHI3, active compounds read low 0.978 | locus YNL209W, strain ssb2, active compounds read low 0.989 | locus YNL224C, strain SQS1, active compounds read low 1.01 | locus YNL233W, strain BNI4, active compounds read low 1.02 | locus YNL248C, strain rpa49, active compounds read low 0.994 | locus YNL250W, strain rad50, active compounds read low 1.04 | locus YNL271C, strain bni1, active compounds read low 1.03 | locus YNL298W, strain CLA4, active compounds read low 1.02 | locus YNL307C, strain MCK1, active compounds read low 1.03 | locus YNL322C, strain KRE1 (second series), active compounds read low 0.999 | locus YNL322C, strain KRE1, active compounds read low 1 | locus YNR049C, strain mso1, active compounds read low 1 | locus YNR052C, strain pop2, active compounds read low 1.02 | locus YOL006C, strain TOP1, active compounds read low 1.1 | locus YOL012C, strain htz1 1.89 | locus YOL147C, strain pex11, active compounds read low 1.03 | locus YOR001W, strain rrp6, active compounds read low 1.05 | locus YOR061W, strain CKA2, active compounds read low 1.02 | locus YOR069W, strain VPS5, active compounds read low 1.01 | locus YOR070C, strain gyp1, active compounds read low 0.99 | locus YOR080W, strain dia2, active compounds read low 1.01 | locus YOR083W, strain WHI5 (second series), active compounds read low 1 | locus YOR083W, strain WHI5, active compounds read low 0.994 | locus YOR106W, strain vam3, active compounds read low 1.04 | locus YOR136W, strain idh2, active compounds read low 1.03 | locus YOR144C, strain elg1, active compounds read low 1.02 | locus YOR184W, strain ser1, active compounds read low 1.02 | locus YOR231W, strain MKK1, active compounds read low 1.02 | locus YOR265W, strain rbl2, active compounds read low 1.01 | locus YOR270C, strain vph1, active compounds read low 1.03 | locus YOR290C, strain snf2, active compounds read low 0.97 | locus YOR316C, strain cot1, active compounds read low 1.02 | locus YPL051W, strain arl3, active compounds read low 1.02 | locus YPL055C, strain LGE1, active compounds read low 1.01 | locus YPL078C, strain atp4, active compounds read low 1.05 | locus YPL106C, strain sse1, active compounds read low 0.986 | locus YPL240C, strain hsp82, active compounds read low 1.01 | locus YPL241C, strain CIN2, active compounds read low 1 | locus YPL256C, strain CLN2, active compounds read low 1.02 | locus YPR119W, strain clb2, active compounds read low 1.02 | locus YPR141C, strain kar3, active compounds read low 1.03 | locus YPR163C, strain tif3, active compounds read low 1.02 | locus YPR167C, strain met16, active compounds read low 1.03 | strain wtn01, active compounds read low 1.01
